# USP1-UAF1 inh – inhibitors of human USP1/UAF1 deubiquitinase; AID 743255; actives 0.23% (n = 390,000); Potency, µM (top dose mostly 57.1 µM), without a hit: at the top dose activity change, negative = inhibition, most hits filed as inhibitors; O94782; recombinant USP1/UAF1, Ub-Rhodamine cleavage fluorescence; also: potency is read from the fitted curve at half-maximal effect; % is scaled to controls: 0 for no effect and ±100 for the full control effect; nearly all actives have a fitted effect of over 60% in size
#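 In this screen, compounds sit with the deubiquitinase complex (1nM) for 15 min at room temperature before Ub-Rho is added at 150nM final. Fluorescence rise is then followed for 6 reads every 60 seconds.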
# EPAC2 antagonist – EPAC2 (human) antagonism; EPAC2 GEF exchange of Rap1B-BODIPY-GDP, fluorescence; actives 0.18% (n = 360,000); Q8WZA2; Potency, µM (series often up to 114 µM), inactives show top-dose activity, negative = inhibition, most hits filed as inhibitors; AID 720708; also: potency is read from the fitted curve at half-maximal effect; % is scaled to controls: 0 for no effect and ±100 for the full control effect; nearly all actives have a fitted effect of over 45% in size
# Target sequence (Q8WZA2 whole entry, looked up): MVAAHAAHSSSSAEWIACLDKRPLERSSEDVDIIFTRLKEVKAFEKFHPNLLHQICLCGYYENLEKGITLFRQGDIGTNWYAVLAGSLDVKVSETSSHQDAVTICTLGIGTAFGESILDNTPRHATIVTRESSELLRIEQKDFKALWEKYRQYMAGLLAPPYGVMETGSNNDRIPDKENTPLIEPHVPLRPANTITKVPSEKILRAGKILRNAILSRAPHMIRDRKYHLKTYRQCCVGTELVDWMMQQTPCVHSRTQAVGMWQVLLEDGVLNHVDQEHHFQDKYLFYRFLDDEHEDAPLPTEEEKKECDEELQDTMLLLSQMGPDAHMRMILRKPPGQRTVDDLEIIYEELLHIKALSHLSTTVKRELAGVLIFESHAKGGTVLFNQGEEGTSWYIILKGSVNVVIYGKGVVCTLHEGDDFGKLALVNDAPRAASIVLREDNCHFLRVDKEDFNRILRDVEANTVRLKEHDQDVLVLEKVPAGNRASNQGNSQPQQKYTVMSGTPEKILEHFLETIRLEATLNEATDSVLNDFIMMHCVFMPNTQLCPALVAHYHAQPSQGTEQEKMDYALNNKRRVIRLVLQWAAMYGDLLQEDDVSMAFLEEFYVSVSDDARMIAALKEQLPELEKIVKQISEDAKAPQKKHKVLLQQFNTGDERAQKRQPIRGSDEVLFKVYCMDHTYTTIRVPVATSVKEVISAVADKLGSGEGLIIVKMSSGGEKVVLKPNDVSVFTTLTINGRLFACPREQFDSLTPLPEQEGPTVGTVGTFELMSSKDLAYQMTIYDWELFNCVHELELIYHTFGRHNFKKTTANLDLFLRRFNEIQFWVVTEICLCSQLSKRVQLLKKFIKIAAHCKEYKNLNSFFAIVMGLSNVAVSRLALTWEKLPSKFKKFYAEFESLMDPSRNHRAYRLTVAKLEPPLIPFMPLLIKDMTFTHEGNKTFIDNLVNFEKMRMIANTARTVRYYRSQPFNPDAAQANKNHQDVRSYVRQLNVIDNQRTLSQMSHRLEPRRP
# EPAC2 agonist – agonists of human EPAC2 (RAPGEF4). Q8WZA2. EPAC2 activation, biochemical qHTS; response scale: 100% = 6.5 mM cAMP response. Potency, µM (series often up to 154 µM), for inactives: at the highest dose activation, usual class: activators. actives 0.079% (n = 360,000); also: potency is read from the fitted curve at half-maximal effect; nearly all actives have a fitted effect of over 50% in size
#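 Nucleotide exchange monitored as fluorescence drop when BODIPY-GDP leaves Rap1B. Reaction: 100 nM EPAC2, 250 nM RAP1B-BODIPY-GDP, 50 uM GDP, room temperature, kinetic read over 30 min. Activity expressed relative to 6.5 mM cAMP.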
# EPAC1 antag – antagonists of human EPAC1; EPAC1 GEF assay, Rap1b-BODIPY-GDP exchange fluorescence; Potency, µM (doses to about 115 µM), for inactives: top-dose activity change, negative = inhibition, usual class: inhibitors; AID 720709; actives 0.14% (n = 360,000); O95398;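 also: potency is read from the fitted curve at half-maximal effect; plate controls were vehicle for no effect and positive control for full effect; nearly all actives have a fitted effect of over 50% in size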
# EPAC1 ag – activates human EPAC1 exchange factor | EPAC1 agonist qHTS, biochemical assay; response scale: 100% = response to 6.5 mM cAMP | AID 720707 | actives 0.073% (n = 360,000) | O95398 | Potency, µM (series often up to 154 µM), for the others: top-dose activation, usual class: activators; also: potency is read from the fitted curve at half-maximal effect; nearly all actives have a fitted effect of over 60% in size
#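 EPAC1 100 nM, Rap1B–BODIPY-GDP 250 nM, unlabeled GDP 50 uM; compound titration; 5 min RT; kinetic read ex480/em540 at 5-min intervals ×30 min; data normalized to 6.5 mM cAMP agonist control.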
# LDHA block – inhibitors of human lactate dehydrogenase A; P00338; purified LDHA, NADH/diaphorase-resazurin fluorescence; stronger effect = lower value; activity change, % (values are at about 110 or 230 µM); actives 0.15% (n = 480,000); in the data active = activity change below about -30%; inconclusive = mostly about -25% to -30%;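 also: plate controls were DMSO wells for no effect and wells without enzyme for full effect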
#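 Resorufin fluorescence (ex540/em590), read at 0 and 20 min after diaphorase/resazurin addition, reports the NADH left after a 5 min room-temperature reaction of 2 nM human LDH5 with 0.06 mM NADH and 0.2 mM pyruvate.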
# The depositor's hits bear a star; ? = inconclusive; nt = no result given. Only some compounds are listed: those with a hit (about 0.56% of all), similar ones and a draw of the others. Unless noted, calls follow the shape of the dose curve; as a rule, active = well fitted curve in the direction sought with a large enough effect; inconclusive = small, poorly fitted or top-dose-only effect, or another doubt; inactive = no such curve, though single readings can be large; an effect the other way counts as inactive or inconclusive.
SMILES,USP1-UAF1 inh,EPAC2 antagonist,EPAC2 agonist,EPAC1 antag,EPAC1 ag,LDHA block
COc1ccc(C2C(C(=O)c3cccs3)=C(O)C(=O)N2c2nnc(C)s2)cc1OC (stereo unspecified),4µM*,53%,21%,12%,8%,7
OC[C@@H]1[C@@H](c2ccc(F)cc2)C(c2ccccc2)=NN1c1ccccc1,-33%,?,18%,-5%,-6%,2
O=C(O)CN1C(=O)/C(=C/c2ccc(N3CCCCC3)o2)SC1=S,?,-16%,4%,8%,10%,3
Clc1cccc(Cl)c1C1Nc2cccc3cccc(c23)N1,-9%,56µM*,10%,?,7%,7
CC[n+]1c(/C=C/C=C/N(C(C)=O)c2ccccc2)sc2ccccc21,32µM*,92%,100µM*,18%,?,-3
CCOC(=O)C1CCN(c2nc3ccccc3nc2C(C#N)C(=O)OC(C)C)CC1 (stereo unspecified),?,-27%,-70%,1%,-2%,-1
COc1ccc(-c2ncncc2-c2csc(C)n2)c(O)c1OC,-1%,6%,7%,-14%,4%,-8
CCCC(=O)Nc1ncnc2c1ncn2[C@@H]1O[C@@H]2COP(=O)(O)O[C@H]2[C@H]1OC(=O)CCC,-14%,8%,11%,8%,-29%,-7
CCOc1ccc(NS(=O)(=O)c2cccs2)cc1S(=O)(=O)N1CCCC1,-2%,2%,4%,-12%,-5%,-9
C1CCc2nc3c(nc2C1)CCCC3,-8%,1%,7%,-29%,1%,2
CC1(C(=O)NS(=O)(=O)c2ccc(F)cc2F)CCN1C(=O)C1(c2ccc(Cl)cc2)CCC1 (stereo unspecified),nt,35µM*,-1%,?,-17%,-1
CN(C(=O)c1cccc(N)c1)C1CCCCC1,nt,nt,nt,nt,nt,-3
Cc1ccc(/C=C2\SC(=S)N(NS(=O)(=O)c3ccc(C)cc3)C2=O)cc1,-30%,45µM*,-3%,?,11%,-3
O=C(Nc1ccccc1C(=O)O)c1cccc(NC(=O)c2ccccc2Br)c1,-15%,1%,5%,-21%,-4%,-5
CCOC(=O)c1[nH]c2ccc(F)cc2c1NC(=O)C1CC1,nt,nt,nt,nt,nt,5
CCN(CC)c1ccc2c(-c3ccc(S(=O)(=O)O)cc3S(=O)(=O)[O-])c3ccc(=[N+](CC)CC)cc-3oc2c1,32µM*,?,?,32%,63µM*,-232*
CCN1CCN(c2oc(-c3cccs3)nc2C#N)CC1,nt,nt,nt,nt,nt,-31*
C=CCn1cc(/C=C/c2cc[n+](C)cc2)c2ccccc21,32µM*,124%,100µM*,43%,?,-1
CC1(C)CC(NC(=O)CCc2ncc(-c3ccccc3F)o2)CC(C)(C)N1,nt,nt,nt,nt,nt,-1
CCCCOc1c(Br)cc(/C=N/O)cc1OCC,?,28µM*,-3%,?,-10%,7
CNCCCNC(=O)/C=N/O,nt,nt,nt,nt,nt,-8
Oc1ccc(C2C=C(c3ccc(F)cc3)Nc3ncnn32)cc1 (stereo unspecified),-6%,0%,5%,-8%,15%,1
CCOC(=O)c1c(NC(=O)/C=C/C(=O)O)sc(C)c1-c1ccc(C(C)(C)C)cc1,32µM*,?,-18%,56µM*,-12%,-3
N=c1c(S(=O)(=O)c2ccc(Br)cc2)cc2c(=O)n3ccccc3nc2n1C1CCCC1,-1%,79µM*,-1%,-6%,1%,-2
CCOc1cc(/C=C2\C(=O)ON=C2c2ccccc2)ccc1OC,-17%,11%,10%,-1%,-1%,-61*
CN(C)c1ccc2nc3c(=O)[nH]c(=O)nc-3n(CC(O)C(O)C(O)CO)c2c1 (stereo unspecified),28µM*,3%,9%,?,20%,5
COc1cc(/C=C2\Oc3cc(O)ccc3C2=O)ccc1O,28µM*,11%,22%,3%,13%,0
Nc1ccc2c3c(cccc13)C(=O)N(c1ccccc1)C2=O,?,421%,100µM*,454%,100µM*,-1
CC(C)CCn1c(O)c(N=Nc2ccccn2)c2ccccc21,-25%,-5%,12%,2%,13%,-2
